MITF primary = inhibitors of human MITF; 650,000 tested, 0.91% active; AID 1259374; AlphaScreen MITF homodimerization, bead proximity signal; inhibition, % at 2.6 µM; O75030; in the data active means inhibition above about 50%;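 further: 0% = vehicle wells with protein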
TEAD-YAP inh = TEAD-YAP interaction inhibition | HEK-TIYL cells, TEAD-Gal4/YAP UAS-luciferase luminescence | inhibition, % at 9.12 µM | 640,000 tested, 1.4% active | AID 1259422; in the data active means inhibition above about 32%;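 further: 0% = median of test compound wells and 100% = reference inhibitor wells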
GPR151 activ = activators of human GPR151; Q8TDV0; PathHunter beta-arrestin GPR151 cells, luminescence; activation, % at 11.2 µM; 650,000 tested, 1% active; in the data active means activation above about 4.9%;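 further: 0% = median of compound wells and 100% = cells with positive control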
FBW7 act = activators of human E3 ligase FBW7 | Q969H0 | AlphaScreen FBW7–phospho-cyclin E peptide binding, activator screen | normalized activity (activation), % at 26.1 µM | 650,000 tested, 0.13% active | AID 1259310; in the data active means normalized activity above about 1.9%;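 further: purified mutant Fbw7 with reduced substrate affinity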
Target sequence (Q969H0 whole entry, looked up): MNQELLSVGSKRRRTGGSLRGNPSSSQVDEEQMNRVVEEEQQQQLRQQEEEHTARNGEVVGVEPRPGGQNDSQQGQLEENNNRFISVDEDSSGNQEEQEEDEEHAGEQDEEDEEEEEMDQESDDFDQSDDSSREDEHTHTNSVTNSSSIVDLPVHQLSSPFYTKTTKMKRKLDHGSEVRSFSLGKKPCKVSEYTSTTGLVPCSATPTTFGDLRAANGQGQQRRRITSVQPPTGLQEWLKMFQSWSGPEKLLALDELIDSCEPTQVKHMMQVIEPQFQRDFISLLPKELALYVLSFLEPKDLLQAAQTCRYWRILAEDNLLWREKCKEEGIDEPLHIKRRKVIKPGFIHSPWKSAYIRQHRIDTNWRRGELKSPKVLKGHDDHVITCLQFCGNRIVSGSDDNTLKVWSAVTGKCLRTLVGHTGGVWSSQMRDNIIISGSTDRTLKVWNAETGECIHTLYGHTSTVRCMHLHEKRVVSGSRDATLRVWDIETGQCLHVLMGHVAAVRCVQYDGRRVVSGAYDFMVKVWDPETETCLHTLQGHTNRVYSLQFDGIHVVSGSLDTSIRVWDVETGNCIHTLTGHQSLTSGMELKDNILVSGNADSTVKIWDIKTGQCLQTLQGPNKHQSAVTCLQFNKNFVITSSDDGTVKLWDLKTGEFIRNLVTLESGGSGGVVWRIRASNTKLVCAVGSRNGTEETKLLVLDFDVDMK
GPR151 confirm = confirmation of human GPR151 activators; activation, % at 11.2 µM; 6,700 tested, under 10 active; shares compounds with GPR151 activ; GPR151 PathHunter beta-arrestin cells, luminescence, 90 min; % of EA-reagent control over plate median; AID 1508609;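 active means mean percent activation across replicates above the confirmation screen cutoff of 4.91%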
GPR119 ag = counter-screen for GPR151 activators: effect on human GPR119; activation, % at 11.2 µM; GPR119 PathHunter beta-arrestin cells, luminescence, 90 min; 0 = compound-well median, 100 = enzyme-acceptor control; shares compounds with GPR151 activ; 6,700 tested, 0.3% active;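 active means mean percent activation in the counterscreen above 29.09%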;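 further: counterscreen on off-target GPR119 to flag nonselective hits from the GPR151 activator screen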
* marks the source's active call; other numbers are inactive results. Compounds with a hit are over-represented: about 3.5% of the library has one in this group of screens.

Screening CCOc1cc(C)c(C(C)C)cc1S(=O)(=O)N(CC)CC returned MITF primary -9, TEAD-YAP inh 2, GPR151 activ 16*, FBW7 act 0, GPR151 confirm 0 and GPR119 ag -1.
Screening O=C1c2ccc([N+](=O)[O-])cc2C(=O)N1c1ccc(Cl)c(Cl)c1 returned MITF primary 7, TEAD-YAP inh 9, GPR151 activ 6.9*, FBW7 act 0, GPR151 confirm 1 and GPR119 ag 7.
C=CCn1c2ccccc2n2cc(-c3ccc(Br)cc3)nc12 was read as MITF primary -6, TEAD-YAP inh 2, GPR151 activ 0 and FBW7 act 0.
Screening COCCCNc1nc2nonc2nc1N1CCN2CCCC2C1 (stereo not given) returned MITF primary -8, TEAD-YAP inh 1, GPR151 activ 0 and FBW7 act 0.
`COc1ccc(S(=O)(=O)Nc2ccccc2SC)cc1Cl` gave MITF primary -2, TEAD-YAP inh -3, GPR151 activ 5.2*, FBW7 act 0, GPR151 confirm -1 and GPR119 ag -4.
For CS(=O)(=O)N1CCN(C(=O)c2ccncc2)CC1 the results were MITF primary 1, TEAD-YAP inh 6, GPR151 activ 5.6*, FBW7 act 0, GPR151 confirm 0 and GPR119 ag 2.
`CS(=O)(=O)Nc1ccc(C(=O)Nc2ccccc2C(=O)NCCc2ccccc2)cc1` gave MITF primary 1, TEAD-YAP inh -24, GPR151 activ 0 and FBW7 act 0.
For CN(Cc1ccccc1)c1ccnc2c(-c3ccc(O)cc3)cnn12 the results were MITF primary -7, TEAD-YAP inh 73*, GPR151 activ 5.0*, FBW7 act 0, GPR151 confirm 0 and GPR119 ag 0.
`COc1ccc(C2CC(=O)C3=C(C2)NC(C)=C(C(=O)OC(C)C)C3c2ccc(SC)cc2)cc1OC` (stereo not given) gave MITF primary -1, TEAD-YAP inh 14, GPR151 activ 0 and FBW7 act 0.
CCCC(=O)Nc1ccccc1NC(=O)C(C)Oc1ccc(OC)cc1 (stereo not given) was read as MITF primary 3, TEAD-YAP inh -5, GPR151 activ 2 and FBW7 act 0.
Clc1nc(NCc2nc3ccccc3[nH]2)c2ncn(-c3ccccc3)c2n1 was read as MITF primary -8, TEAD-YAP inh 3, GPR151 activ 2 and FBW7 act 0.
Screening O=C(Nc1nc(-c2ccc(S(=O)(=O)N3CCCCCC3)cc2)cs1)c1cccs1 returned MITF primary 5, TEAD-YAP inh -1, GPR151 activ 0 and FBW7 act 0.
`Cc1ccccc1N1C(=O)NC(=O)/C(=C\c2ccc(N3CCCC3)o2)C1=O` gave MITF primary 20, TEAD-YAP inh -6, GPR151 activ -1 and FBW7 act 0.
`COc1cc(Nc2ccnc(N3CCc4ccccc4C3)n2)cc(OC)c1OC` gave MITF primary 4, TEAD-YAP inh 5, GPR151 activ 6.8*, FBW7 act 0, GPR151 confirm 0 and GPR119 ag 18.
For CNC(=O)/C(C#N)=C/c1ccc(-c2nc3ccccc3s2)o1 the results were MITF primary -5, TEAD-YAP inh -58, GPR151 activ 5.5*, FBW7 act 0, GPR151 confirm -1 and GPR119 ag -1.
`Oc1ccc(CCNc2nc(Nc3nccc4ccccc34)nc3c2ncn3C2CCCCC2)cc1` gave MITF primary 16, TEAD-YAP inh 22, GPR151 activ -1 and FBW7 act 0.
CCC(c1nnnn1C(C)(C)CC)N1CCN(Cc2ccccc2)CC1 (stereo not given) was read as MITF primary 4, TEAD-YAP inh -9, GPR151 activ 6.3*, FBW7 act 0, GPR151 confirm -1 and GPR119 ag -13.
For COc1ccc(CNC(=O)c2c(Cl)cccc2Cl)cc1 the results were MITF primary -3, TEAD-YAP inh -2, GPR151 activ 5.7*, FBW7 act 0, GPR151 confirm 1 and GPR119 ag 10.
For CCCCOc1ccc(NC(=O)C2CCCCC2C(=O)O)cc1 (stereo not given) the results were MITF primary 8, TEAD-YAP inh 4, GPR151 activ 0 and FBW7 act 0.
`CSc1ncc(CN2CCCC(N3CCN(c4ccccc4)CC3)C2)cn1` (stereo not given) gave MITF primary 12, TEAD-YAP inh -2, GPR151 activ 8.8*, FBW7 act 0, GPR151 confirm -1 and GPR119 ag -6.
Screening Cc1cccc(NS(=O)(=O)c2cn(C)c(=O)n(C)c2=O)c1 returned MITF primary -4, TEAD-YAP inh -6, GPR151 activ 5.9*, FBW7 act 0, GPR151 confirm 1 and GPR119 ag 12.
For Cc1nc2sc3c(c2c2nnc(SCC(=O)N4CCC(C)CC4)n12)CCCC3 the results were MITF primary 6, TEAD-YAP inh 1, GPR151 activ 0 and FBW7 act 0.
CC1CN(C(=O)c2cccs2)CC(C)O1 (stereo not given) was read as MITF primary 2, TEAD-YAP inh 9, GPR151 activ -1 and FBW7 act 0.
CCOc1cccc(CNn2cnnc2)c1OCc1ccccc1 was read as MITF primary 3, TEAD-YAP inh 2, GPR151 activ 5.5*, FBW7 act 0, GPR151 confirm 1 and GPR119 ag 9.
Screening COC(=O)c1cc(C)sc1NC(=S)N1CCCCCC1 returned MITF primary -8, TEAD-YAP inh -22, GPR151 activ 8.7*, FBW7 act 0, GPR151 confirm 1 and GPR119 ag -1.
`Cn1c(=O)oc2cc(S(=O)(=O)NC3CCN(Cc4ccccc4)CC3)ccc21` gave MITF primary 13, TEAD-YAP inh -1, GPR151 activ -1 and FBW7 act 0.
Screening Cc1ccc(OCC(=O)NC23CC4CC(CC(C4)C2)C3)cc1C returned MITF primary 5, TEAD-YAP inh -43, GPR151 activ 5.1*, FBW7 act 0, GPR151 confirm 0 and GPR119 ag -10.
For O=C(CCc1nnc(C2(c3ccc(Cl)cc3)CCC2)o1)NCc1ccccn1 the results were MITF primary 13, TEAD-YAP inh 8, GPR151 activ 5.1*, FBW7 act 0, GPR151 confirm 0 and GPR119 ag -6.
`O=C(Nc1ccccc1)c1ccc(N2C(=O)C3C4C=CC(C4)C3C2=O)cc1` (stereo not given) gave MITF primary -1, TEAD-YAP inh -52, GPR151 activ 5.0*, FBW7 act 0, GPR151 confirm 1 and GPR119 ag 13.
For COc1cc(/C=C2/SC(N)=NC2=O)ccc1OC(=O)c1ccccc1Cl the results were MITF primary 6, TEAD-YAP inh 18, GPR151 activ 1 and FBW7 act 0.

Source: PubChem
